The values that follow come from PubChem BioAssay (NCI).

This is part of a sample that, as a whole, favours compounds with a hit. Of some 83,000 tested, about 20% had one in any assay.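 The endpoint reported here, percent growth, reads 100 for growth as untreated, 0 for no net growth and -100 for all cells dead.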 A number with no mark means an inactive call. The source made the active and inactive calls. Rule for the calls: active = growth percent below 10; inactive = the rest.

Assay in all cases: NCI-60 one-dose screen, 48 h (100 = growth as untreated, 0 = no growth, -100 = all killed)
What all share (settings): 10 µM unless noted

The subject of experiment [1] is NCI-H23 lung.
For experiment [2], the system named is NCI-H226 lung.
For experiment [3], the system named is NCI-H322M lung.
Experiment [4] deals with HOP-62 NSCLC.
For experiment [5], the system named is NCI-H460 lung.
Experiment [6] concerns HOP-92 NSCLC.
The subject of experiment [7] is NCI-H522 lung.
Experiment [8] has as its system A549/ATCC NSCLC.
Experiment [9] concerns 786-0 renal.
Experiment [10] concerns COLO 205 colon.
In experiment [11] the test system is DU-145 prostate.
In experiment [12] the test system is K-562 leukemia.
Experiment [13] deals with MALME-3M melanoma.
Experiment [14] has as its system MDA-MB-231 breast.
Experiment [15] has as its system RXF 393 renal.
The subject of experiment [16] is SF-268 CNS.
For experiment [17], the system named is SF-295 CNS.
For experiment [18], the system named is SF-539 CNS.
For experiment [19], the system named is UACC-257 melanoma.
The test system of experiment [20] is M14 melanoma.

On to `CC1CC2Oc3ccc(Cl)cc3C(=O)N2O1` (stereo not given), for which the growth in experiment [1] was 99.5%; in experiment [2] it was 99.3%; in experiment [3], 126%; in experiment [4], 101%; in experiment [5] it was 108%; in experiment [6], 86.4%. The growth is 108% in experiment [7]; 98% in experiment [8]; 104% in experiment [9]; 108% in [10]; 102% in [11]; 107% in experiment [12]. For the same molecule, the growth is 118% in experiment [13]; 102% in [14]; 119% in experiment [15]; 103% in [16]; 104% in [17]; 102% in [18]. Besides, the growth is 118% in experiment [19] and 107% in experiment [20].
On to `CN(C)c1ccc(-c2cc(-c3ccc(Nc4nc(Nc5ccc(Cl)cc5)nc(Nc5ccc(Cl)cc5)n4)cc3)no2)cc1`, for which the growth in [1] is 45%; in experiment [2], 87.1%; in experiment [3] it was 65.2%; in [4] it was 63.6%; in [5], 27.1%; in experiment [6] it was -11.5% (active). Also, the growth in experiment [7] was 55.9%; in [8], 23.1%; in experiment [9], 36.9%; in experiment [10] it was 0.291% (active); in experiment [11] it was 47.7%; in experiment [12], 24.8%. In addition, the growth is 54% in experiment [13]; 35.6% in experiment [14]; -42.1% (active) in experiment [15]; 45% in experiment [16]; -16.8% (active) in experiment [17]; 46.1% in experiment [18]. Besides, the growth is 65.7% in experiment [19] and 61.6% in experiment [20].
On to `O=C1Nc2ccccc2/C1=C/c1cn(C(=O)c2c(Cl)cccc2Cl)c2ccccc12`, for which the growth in [1] was 56.9%; in experiment [2] it was 48.2%; in experiment [3] it was 90.4%; in [4], 88.8%; in experiment [5], 71.2%; in [6], 49.1%. In addition, the growth in experiment [7] is 55.3%; in [8], 36.7%; in experiment [9], 57.1%; in experiment [10] it was 41.7%; in [11], 59.3%; in [12], 45.7%. For the same molecule, the growth in experiment [13] is 117%; in experiment [14] it was 55.1%; in [15], -4.11% (active); in [16], 56.6%; in [17], 44.5%; in [18] it was 67.4%. The results for the growth in experiment [19] and in [20] were 79.2% and 66.2%, respectively.
For the molecule `COc1ccc(/C=C/c2c(C(=O)/C=C/c3cccs3)c(C)nc3ccccc23)cc1`, the growth in experiment [1] was 67.3%; in experiment [2], 76%; in [3], 89.7%; in [4], 93.2%; in experiment [5], 83.6%; in [6] it was 42.7%. In addition, the growth is 62.6% in [7]; 92.5% in experiment [8]; 90.6% in experiment [9]; 78.4% in experiment [10]; 82.7% in [11]; 43.1% in experiment [12]. Also, the growth in experiment [13] was 107%; in experiment [14], 78.2%; in [15], 77.4%; in [16], 85.3%; in experiment [17], 86.3%; in [18] it was 95.9%. In addition, the growth in experiment [19] was 83.8%; in experiment [20], 89.3%.
For `C=CCNc1nc(NN2C(=O)c3cccc4cccc(c34)C2=O)nc(-n2cnc3ccccc32)n1`, the growth is 76.9% in experiment [1]; 51.8% in experiment [2]; 94.1% in experiment [3]; 60.4% in [4]; 94.6% in experiment [5]; 16.5% in [6]. Also, the growth in [7] is 76.6%; in experiment [8], 86.4%; in experiment [9] it was 89.2%; in experiment [10], 103%; in experiment [11], 97.9%; in experiment [12], 9.94% (active). In addition, the growth was 93.5% in experiment [13]; 68.3% in experiment [14]; 50.3% in experiment [15]; 65% in experiment [16]; 76.5% in experiment [17]; 50.4% in [18]. Besides, the growth in experiment [19] was 102%; in experiment [20], 97.9%.
As to `CCOc1ccccc1-n1c(CN2CCN(C(=O)COc3ccc(CNCCCCCCN4C5CCCC4CC(OC(=O)Nc4cc(C)ccc4OC)C5)cc3)CC2)nc2ccccc2c1=O` (stereo not given), the growth was -82.6% (active) in [1]; -73.5% (active) in experiment [2]; -98.1% (active) in experiment [3]; -92% (active) in experiment [4]; -90.9% (active) in experiment [5]; -90.2% (active) in experiment [6]. In addition, the growth in [7] is -86.7% (active); in [8], -88.2% (active); in experiment [9], -89.6% (active); in experiment [10], -85.1% (active); in [11], -98.5% (active); in experiment [12], -56.9% (active). The growth is -84.9% (active) in experiment [13]; -91.1% (active) in experiment [14]; -76.8% (active) in [15]; -77.1% (active) in [16]; -92.6% (active) in experiment [17]; -92.8% (active) in experiment [18]. Moreover, the growth in experiment [19] is -95.6% (active); in [20], -77.6% (active).
As to `NC(=O)c1ccc[n+](Cc2ccc(Cl)cc2Cl)c1`, the growth in experiment [1] was 102%; in experiment [2], 99.3%; in experiment [3], 104%; in [4] it was 88.3%; in experiment [5] it was 102%; in experiment [6], 96%. In addition, the growth in experiment [7] was 79.4%; in experiment [8] it was 70.1%; in experiment [9], 94.7%; in experiment [10] it was 111%; in experiment [11], 111%; in experiment [12], 92.9%. The growth in experiment [13] was 100%; in experiment [14] it was 103%; in experiment [15], 118%; in experiment [16], 103%; in experiment [17], 111%; in experiment [18], 105%. The values for the growth in [19] and in experiment [20] were 72% and 94.5%, respectively.
With `O=C(Nc1ccccc1Cl)Oc1ccc(-c2ccccc2)cc1`, the growth was 93.5% in experiment [1]; 103% in experiment [2]; 114% in [3]; 96.3% in [4]; 105% in experiment [5]; 94.4% in experiment [6]. In addition, the growth was 103% in experiment [7]; 104% in experiment [8]; 97.2% in [9]; 127% in experiment [10]; 120% in [11]; 110% in experiment [12]. In addition, the growth in experiment [13] is 122%; in experiment [14] it was 107%; in [15], 109%; in [16], 119%; in experiment [17], 114%; in [18], 95.1%. Further, the growth in experiment [19] is 111%; in experiment [20] it was 107%.
